# Results from publication PMC5540273 (PLoS ONE, 2017).
# System: RPS6KA4(Kin.Dom.2-C-terminal)
# Conditions: concentration: 1 μM, replicates: in singlicate; n = 1
# 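Also: KINOMEscan kinase panel screen.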
row,Structure (SMILES),%Inh [%]
1,O=C(Nc1n[nH]c2nc(-c3ccco3)c(Br)cc12)C1CCN(Cc2ccccc2)C1.O=C(O)[C@H](O)[C@@H](O)C(=O)O (centres unmarked) [SB-742034],12
2,Cn1cnc2c(N)ncnc21 [SKF-97623],0
3,COc1ccc(Nc2nccc(-c3ccc(NC(=O)c4cc5cc(F)ccc5[nH]4)cc3)n2)cc1 [GSK1229496],0
4,CNC(=O)c1ccc(C)c(-n2c(C)cc(OCc3ccc(F)cc3F)c(Br)c2=O)c1,0
5,Nc1nccc(-c2c(-c3ccc(F)cc3)ncn2C2CCN(Cc3ccccc3)CC2)n1 [SB-219980],0
6,Cc1ccc(NC(=O)Nc2ccccc2)cc1-c1ccc(C(=O)Nc2ccncc2)cc1 [GSK1398471],0
7,Fc1ccc(-c2nc[nH]c2-c2ccncc2)cc1 [SB-217360],0
8,CC(C)c1cc(-c2ccc3c(N)n[nH]c3c2)nc(N)n1 [GSK2250882],3
9,Fc1ccc(-c2nc3n(c2-c2ccncc2)CCS3)cc1 [GI98581],0
10,CCc1ccc(-c2ccc3c(c2)-c2n[nH]cc2S(=O)(=O)N3C)cc1,0
11,COc1ccc(CSc2nnc(-c3ccc4c(c3)CCO4)o2)cc1,0
12,CSc1ccc(-c2nc3n(c2-c2ccncc2)CCC3)cc1 [SKF-105561],10
13,COc1cccc(NC(=O)Nc2ccc(C)c(-c3ccc(C(=O)Nc4ccncc4)cc3)c2)c1 [GSK1398474],0
14,O=c1cc(N2CCOCC2)nc2n(Cc3cccc(Cl)c3Cl)c3ccccc3n12 [GSK2299009],0
